From PubChem
Most compounds without a hit are left out; they make up all but 2.3% or so of the library.
PP1 inh = PP1-alpha phosphatase inhibitors, primary screen, counter-screen for PP5 inhibitor project, biochemical, fluorescence, OMFP substrate, single point. AID 2235, 2010. actives 0.9% (n = 320,000). inhibition, % at 6.7 µM. purified PP1alpha;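 active means inhibition above the mean inhibition of all tested compounds plus 3 SD, computed separately for each screening campaign, cut at about 15% in these data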
MsrA inh = bovine MsrA enzyme inhibitors, primary screen, biochemical, absorbance, HTS; purified bovine MsrA, absorbance read-out; actives 0.75% (n = 360,000); Methionine sulfoxide reductase A (Bos taurus); inhibition, % at 15.5 µM; in the data active means inhibition above about 4.5%;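 further: 0% = vehicle wells with enzyme and 100% = reference inhibitor wells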
MsrA act = bovine MsrA enzyme activators, primary screen, biochemical, absorbance, HTS | activation, % at 10.6 µM | purified bovine MsrA, absorbance read-out | actives 0.3% (n = 360,000) | Methionine sulfoxide reductase A (Bos taurus) | AID 602163, 2012; in the data active means activation above about 7.5%;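 further: 0% = vehicle and 100% = reference activator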
EBNA-1 inh = EBNA-1 DNA-binding inhibitors, primary screen, biochemical, fluorescence polarization; inhibition, % at 14.8 µM; actives 0.34% (n = 300,000); AID 1950, 2009; in the data active means inhibition above about 28%
ZTA counter = counter-screen for EBNA-1 inhibitors: inhibitors of Epstein-Barr virus ZTA; P03206; ZTA-DNA binding, fluorescence polarization; inhibition, % at 11 µM; actives 0.15% (n = 320,000); in the data active means inhibition above about 33%
PP5 inh = PP5 phosphatase inhibitors, primary screen, biochemical, fluorescence; actives 0.18% (n = 320,000); Serine/threonine-protein phosphatase 5 (Homo sapiens), P53041; purified PP5c, OMFP substrate fluorescence; inhibition, % at 6.7 µM;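 active means inhibition above the campaign's mean inhibition across all tested compounds plus 3 SD, cut at about 9.5% in these data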;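 further: 0% = DMSO only and 100% = 100 µM cantharidin control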
Target sequence (P53041 whole entry, looked up): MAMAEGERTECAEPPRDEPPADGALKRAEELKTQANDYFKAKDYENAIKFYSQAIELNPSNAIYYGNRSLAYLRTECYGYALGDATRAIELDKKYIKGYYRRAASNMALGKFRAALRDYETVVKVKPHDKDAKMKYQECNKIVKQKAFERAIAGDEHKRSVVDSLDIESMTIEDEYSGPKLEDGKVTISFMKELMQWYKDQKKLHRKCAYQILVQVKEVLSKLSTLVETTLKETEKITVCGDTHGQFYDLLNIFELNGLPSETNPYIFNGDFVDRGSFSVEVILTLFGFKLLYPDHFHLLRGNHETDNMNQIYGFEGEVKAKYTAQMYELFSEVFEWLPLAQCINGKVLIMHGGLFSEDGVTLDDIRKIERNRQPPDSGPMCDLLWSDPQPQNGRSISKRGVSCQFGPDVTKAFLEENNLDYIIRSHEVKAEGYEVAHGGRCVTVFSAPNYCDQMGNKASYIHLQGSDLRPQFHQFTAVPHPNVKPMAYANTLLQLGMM
ZTA inh confirm = EBV Zta binding to ZRE DNA, inhibitors, confirmation, biochemical, fluorescence polarization, triplicate; shares compounds with ZTA counter; AID 2361, 2010; actives 30% (n = 320); inhibition, % at 11.1 µM;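 active means mean inhibition across triplicate runs above the hit threshold derived for the original primary screen, cut at about 33% in these data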;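 further: 0% = Zta with DMSO and 100% = wells lacking Zta protein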
EBNA-1 counter = EBNA-1 DNA-binding inhibition, counter-screen for ZTA inhibitor project, biochemical, fluorescence polarization | shares compounds with ZTA counter | inhibition, % at 14.8 µM | 320 tested, under 10 active; call rule not given here
Numbers without * were called inactive; . = not tested or not shown.

SMILES | PP1 inh | MsrA inh | MsrA act | EBNA-1 inh | ZTA counter | PP5 inh | ZTA inh confirm | EBNA-1 counter
Cc1nnc(NC(=O)c2ccc(S(=O)(=O)N3CCCCC3C)cc2)o1 (stereo unspecified) | 13 | -1 | -10 | -8 | 0 | 5 | . | .
CCCOC(=O)c1ccc(NC(=O)COC)cc1 | 2 | 0 | -5 | -9 | -20 | 1 | . | .
O=C(Nc1ccc(N2CCCC2)cc1)C(Cl)c1ccccc1 (stereo unspecified) | -2 | . | -8 | 27 | 49* | -3 | 70* | 36*
COc1cc(/C=N/NC(=O)c2ccncc2)cc(OC)c1OC | -1 | 2 | -3 | 0 | 4 | 1 | . | .
CC(=O)NC(CCS(C)(=O)=O)C(=O)Nc1ccc(Cl)c(Cl)c1 (stereo unspecified) | 7 | -1 | -2 | 20 | 36* | 2 | 0 | -5
CC(=O)O/C(=C\c1cn(C(C)=O)c2ccccc12)C(=O)O | -5 | 0 | 0 | 1 | 158* | 0 | 5 | -1
COc1ccc(C(C)=O)cc1COC(=O)C1CCN(C(=O)c2ccc(Cl)cc2)CC1 | . | 2 | 2 | . | . | . | . | .
Cc1cc(F)cc(-c2cc(C(=O)NCc3ccco3)[nH]n2)c1 | . | 1 | -2 | . | . | . | . | .
C/C(=N\NC(=S)NCCc1ccccc1)c1ccc(C#N)cc1 | -1 | 1 | -3 | 14 | 38* | 0 | 5 | 23
CCN(C(=O)CSc1nc2nc(C)cc(C)n2n1)c1cccc(C)c1 | -6 | 0 | -10 | -13 | -9 | 4 | . | .
COc1cc(OC)cc(-c2c(C#Cc3ccsc3)c3cc(-c4ccc(C(N)=O)cc4)ccc3n2C)c1 | -4 | 3 | -5 | . | 40* | 0 | 22 | 25
COC(=O)C1=C(C)N(Cc2cccc(C(F)(F)F)c2)C(=NCc2cc(OC)c(OC)c(OC)c2)NC1c1ccccc1 (stereo unspecified) | . | -1 | . | . | . | . | . | .
CCC(C(=O)O)n1cnc2scc(-c3ccc(C)c(C)c3)c2c1=O (stereo unspecified) | -2 | -1 | 0 | 1 | 117* | 2 | 6 | 13
Cc1cccc(C)c1CC(=O)N1CCOCC1 | -1 | 0 | -2 | -6 | -15 | 0 | . | .
COCCCNC(=O)C[C@H]1C[C@@]2(C(=O)OC)C(=C[C@H](COCc3ccccc3)O[C@@H]2C)N(Cc2ccc3c(c2)OCO3)C1=O | . | 0 | . | . | . | . | . | .
Cc1cccc(OCC(=O)Nc2nnc(S(=O)(=O)N3CCCCCC3)s2)c1 | 6 | 0 | -1 | 13 | 17 | -2 | . | .
O=C(C[n+]1cc(-c2ccc(F)cc2)n2c1CCC2)Nc1nc(-c2ccccc2)cs1 | 8 | 1 | -2 | -5 | -24 | 1 | . | .
COc1cc2c3c(c1OC)C(=O)CC3CCCC2 (stereo unspecified) | . | 1 | -5 | . | . | . | . | .
COc1ccc(-n2nnc3c(=O)n(CC(=O)N4CCCc5ccccc54)cnc32)cc1 | 1 | -1 | -1 | 15 | 36* | 0 | 3 | -8
OCCn1nc(-c2ccccc2)cc1-c1ccccc1 | 0 | 0 | -1 | -5 | -4 | 0 | . | .
O=S(=O)(NCCSc1ccc(Cl)cc1)c1ccc2c(c1)OCCO2 | 1 | -1 | -5 | 3 | 33* | 6 | 8 | -1
Cc1ccc(-n2[nH]c(C)c(C=Nc3ccc4[nH]c(=O)[nH]c4c3)c2=O)cc1C | 3 | 2 | -8 | -7 | 52* | 3 | 14 | -2
O=C(Nc1cnn(Cc2ccccc2)c1)NC12CC3CC(CC(C3)C1)C2 | 0 | 0 | -2 | -2 | 9 | 3 | . | .
Cc1nn(C)cc1/C=N/NC(=O)Cn1cncn1 | -5 | 2 | -1 | 10 | 2 | 1 | . | .
O=C(O)c1ccc(N/N=C/C2=C(N3CCOCC3)C(=C\c3ccccc3)/CC2)cc1 | 5 | 2 | -10 | 14 | 69* | 2 | 6 | 5
SMILES | PP1 inh | MsrA inh | MsrA act | EBNA-1 inh | ZTA counter | PP5 inh | ZTA inh confirm | EBNA-1 counter
N#C/C(=C(/O)c1ccc2c(c1)OCO2)c1nc2cc(C(F)(F)F)ccc2s1 | 1 | 1 | -3 | -8 | -23 | 4 | . | .
COC(=O)C1=C(C)N(Cc2cccc(C(F)(F)F)c2)C(=NCc2ccccc2C(F)(F)F)NC1c1ccc(Cl)cc1 (stereo unspecified) | . | 0 | . | . | . | . | . | .
CC1(C)CC(=O)C=C(c2ccc(-c3ccccc3)cc2)C1 | -4 | -1 | 1 | . | 48* | 1 | 30 | 9
O=C(Nc1ccccc1Sc1ccccc1)c1ccccc1F | 2 | -1 | -3 | -7 | 37* | 1 | -2 | -5
CC1C/C(=C/c2ccncc2)C(=O)/C(=C/c2ccncc2)C1 (stereo unspecified) | 5 | 1 | -3 | -5 | 43* | -3 | 48* | 3
Cc1ccc(NC(=O)CSCC#N)cc1 | -5 | 0 | -6 | 7 | 34* | -2 | -14 | -9
Cc1ccc(C(=O)O)cc1N1C(=O)c2cccc3c([N+](=O)[O-])ccc(c23)C1=O | -1 | 2 | -4 | 9 | 39* | 1 | 35* | 0
CN(C)CCOc1ccccc1-c1ccccc1 | -1 | 0 | -2 | 4 | 37* | 1 | -12 | -7
CCN(C(=O)COC(=O)COc1ccc(Cl)c(C)c1)C1CCS(=O)(=O)C1 (stereo unspecified) | 1 | -1 | -1 | . | 3 | 3 | . | .
CN1CCC(OC(c2ccccc2)c2ccccc2)CC1 | -4 | 2 | -1 | 7 | 60* | -1 | 13 | 7
Cc1c(C)n(Cc2ccccc2)c2ncnc(NN)c12 | 4 | -1 | -1 | 13 | 39* | 0 | -2 | 0
NC(=O)CSc1nc(O)cc(=O)n1-c1ccccc1 | -3 | -2 | -3 | -1 | 1 | -1 | . | .
O=C(Nc1ccc(C(F)(F)F)cc1)C1CC(=O)N(c2ccc3c(c2)OCCO3)C1 (stereo unspecified) | 0 | 0 | -3 | -4 | 65* | 7 | 0 | -6
CC(C)(C)c1ccc(C(=O)NC2CCN(Cc3ccccc3)CC2)cc1 | -2 | -1 | -11 | 8 | 0 | 1 | . | .
Cc1ccc2oc(-c3ccc(NC(=O)c4ccncc4)cc3O)nc2c1 | 2 | -2 | -7 | 0 | 7 | 0 | . | .
O=C(CC(C(=O)O)c1ccc(Cl)cc1Cl)c1ccc(Cl)cc1 (stereo unspecified) | 1 | 0 | -3 | 7 | 33* | 3 | -1 | -3
COc1ccc(OC)c(N)c1 | 2 | 1 | 3 | 20 | 37* | 3 | -13 | -9
